High-throughput results (PubChem BioAssay)
Compounds with a hit are over-represented: about 5.7% of the library has one in this group of screens.
KB-3-1 cytotox: KB-3-1 parental cell cytotoxicity; KB-3-1 viability, CellTiter-Glo ATP luminescence, 72 h; Potency, µM (top dose mostly 46.1 µM), most hits filed as cytotoxic; AID 1347075; 400,000 compounds, 1.4% hits; further: potency means the concentration at half of the fitted maximal effect; nearly all actives have a fitted effect of over 60% in size
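Multi-concentration cytotoxicity screen in KB-3-1 cells grown in DMEM lacking phenol red with 10% FBS. After 72 h at 37 °C with compound, ATP-dependent luminescence was recorded.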
A549 viability: A549 cytotoxicity, counter-screen for Nrf2 inhibitors. A549 ARE-Fluc cells, CellTiter-Fluor viability, 18-24 h. AID 504648. 390,000 compounds, 0.16% hits. Potency, µM (doses to about 46 µM), for the others: top-dose activity change, negative = cytotoxicity, most hits filed as inhibitors; further: potency means the concentration at half of the fitted maximal effect
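A549 ARE_Fluc cells in 5% FBS OPTI-MEM were exposed to compounds in concentration-response for 18-24 h at 37 deg C. Viability was read by CellTiter-Fluor fluorescence (Ex 405/Em 525) after 30 min, before the luciferase read.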
PI4K2A block: inhibitors of human PI4K2A | Q9BTU6 | purified PI4K2A, ADP-Glo luminescence, 1 h; hits give low values | activity change, negative = inhibition, % at 76.9 µM | 420,000 compounds, 0.13% hits | AID 1346378; in the data active means activity change below about -50%; inconclusive means mostly about -30% to -49%;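 further: -100% = wells without enzyme as full effect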
Target sequence (Q9BTU6 whole entry, looked up): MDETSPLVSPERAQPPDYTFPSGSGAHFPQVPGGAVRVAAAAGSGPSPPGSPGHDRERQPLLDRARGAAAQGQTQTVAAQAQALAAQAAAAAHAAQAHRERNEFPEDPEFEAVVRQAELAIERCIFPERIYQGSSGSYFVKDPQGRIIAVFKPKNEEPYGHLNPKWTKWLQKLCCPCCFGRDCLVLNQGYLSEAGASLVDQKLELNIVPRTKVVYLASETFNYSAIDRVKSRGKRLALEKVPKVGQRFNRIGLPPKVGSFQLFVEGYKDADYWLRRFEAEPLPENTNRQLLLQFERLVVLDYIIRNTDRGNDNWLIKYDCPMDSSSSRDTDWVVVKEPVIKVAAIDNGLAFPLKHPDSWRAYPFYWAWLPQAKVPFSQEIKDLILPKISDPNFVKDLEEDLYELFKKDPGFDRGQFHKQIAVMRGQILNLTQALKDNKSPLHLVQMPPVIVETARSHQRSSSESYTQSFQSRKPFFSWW
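In this quantitative HTS, ADP production by PI4K2A was quantified luminescently after 1 h at ambient temperature; 100 microM adenosine served as plate-quality control.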
Giardia killer: Giardia lamblia killing; 340,000 compounds, 0.15% hits; Giardia lamblia trophozoite viability; activity change, % at 7.66 µM, hits read low; in the data active means activity change below about -80%; inconclusive means between about -30% and that limit;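 further: parasites exposed to compound for two days anaerobically before the ATP read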
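Giardia trophozoites, 100 cells per well, were exposed to compounds for 48 hrs at 37 deg C under anaerobic conditions; viability was then read as ATP content by bioluminescence after 15-30 min at room temperature.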
KB-V1 cytotox: KB-V1 MDR subline cytotoxicity | KB-V1 MDR cells viability, CellTiter-Glo, 72 h | Potency, µM (series often up to 46.1 µM), most hits filed as cytotoxic | 400,000 compounds, 3.4% hits | AID 1347076; further: potency means the concentration at half of the fitted maximal effect; nearly all actives have a fitted effect of over 60% in size
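Cytotoxicity toward P-gp-expressing KB-V1 cells was determined as loss of CellTiter-Glo luminescence after 72 h at 37 degrees C. Compounds were tested in quantitative HTS format across a concentration range, with curves fitted to normalized data.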
Nrf2 inh: blocks Nrf2 signaling | 360,000 compounds, 2.1% hits | Potency, µM (series often up to 46 µM), without a hit: top-dose activity change, negative = inhibition, hits mostly inhibitors | A549 ARE-Fluc reporter, luciferase luminescence, 18-24 h; further: potency means the concentration at half of the fitted maximal effect; nearly all actives have a fitted effect of over 60% in size
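Cells were seeded and rested 2 h, then exposed to compounds for 18-24 h. CellTiter-Fluor was read first as a viability measure. BugLite was added 15 min before the final luminescent read of ARE-luciferase activity in A549 cells.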
* hit, by the source's call; i = inactive; ? = inconclusive; / = no result given; ! = not confirmed by another sample. Unless noted, the call rests on the fitted dose curve; in most records, active means well fitted curve in the direction sought with a large enough effect; inconclusive means small, poorly fitted or top-dose-only effect, or another doubt; inactive means no such curve, though single readings can be large; an effect the other way counts as inactive or inconclusive. Unless noted, on the % scale 0 is the no-effect control and ±100 the full control effect.

SMILES | KB-3-1 cytotox | A549 viability | PI4K2A block | Giardia killer | KB-V1 cytotox | Nrf2 inh
O=C(CSc1ccc(-c2cccs2)nn1)Nc1ccccc1C(F)(F)F | / | 17.4% | -11.6 | / | / | -11.9%
C=CCc1cc(OC)ccc1OCC(O)CN1CCN(c2ccc(OC)cc2)CC1 (centres undefined) | i | -27.4% | -2.7 | -5.3 | 18.4µM*! | ?
COc1cc(OC)cc(C(=O)N2CCN(C(=O)c3ccc(-c4ccccc4)cc3)CC2)c1 | i | -0.5% | 5.0 | 3.8 | ? | -20.8%
Cc1ccc(OCCn2c(C3CC(=O)N(Cc4ccc(F)cc4)C3)nc3ccccc32)c(C)c1 (centres undefined) | ? | -0.8% | -3.6 | / | ? | 23.1µM*
COc1ccc(-c2c(-c3cc(OC)cc(OC)c3)n(C)c3ccc(-c4ccc5[nH]ccc5c4)cc23)cc1 | 23.1µM* | 10.9% | -5.3 | -6.5 | i | 2.5%
Cc1ccc(S(=O)(=O)N2CCCC2C(=O)N2CCc3ccccc3C2)cc1C (centres undefined) | / | / | 2.7 | / | / | /
COc1cc(-c2nc3ccccc3s2)ccc1O | i | -8.2% | -1.4 | 6.3 | i | 18.4µM*
COc1ccc(Cn2c(C(=O)O)c(CNCc3ccco3)c3ccc(OC)cc32)cc1 | i | ? | 3.9 | / | i | ?
COc1cccc(C2c3c(ncn(-c4cccnc4)c3=N)Oc3ccc4ccccc4c32)c1 (centres undefined) | / | -5.7% | / | / | / | -2.1%
CCOc1ccc(NC(=O)CSc2ccc(-c3ccccn3)nn2)cc1 | i | 0.6% | 1.5 | -17.1 | 2.91µM* | -7.0%
O=C1CCc2cc(S(=O)(=O)Nc3cccnc3)ccc2N1 | / | 5.1% | / | / | / | 26.6%
COc1ccc(OCc2nn3c(-c4ccccc4)nnc3s2)cc1 | / | / | 2.5 | / | / | /
CCC1(C)Cc2ccccc2-c2nc(NN)[nH]c(=O)c21 (centres undefined) | i | -6.0% | 0.3 | 4.5 | i | 6.4%
Cc1ccccc1OCC(=O)NCC(C)NC(=O)COc1ccccc1C (centres undefined) | i | -0.5% | / | 6.8 | i | -21.5%
CCOC(=O)CSc1nc2c(sc(=S)n2-c2ccccc2OC)c(=O)n1Cc1ccco1 | i | 2.7% | -0.9 | 2.2 | 9.2µM* | 5.7%
CCOC(=O)c1ccc(N2C(=O)c3n[nH]c(-c4cccs4)c3C2c2ccc(C(C)C)cc2)cc1 (centres undefined) | ? | ? | -1.4 | / | ? | 23.1µM*
Cc1ccc(S(=O)(=O)CCSc2nc(C)cc(C)c2C#N)cc1 | i | -21.2% | -0.7 | -5.0 | ? | 20.6µM*
N/C(=N\OC(=O)c1ccccc1)c1ccccn1 | i | -1.4% | -67.4* | -4.9 | i | ?
C/C(=N\NC(=O)C(C)n1nc(C)c([N+](=O)[O-])c1C)c1ccccc1O (centres undefined) | ? | -3.3% | 4.3 | 9.5 | 2.31µM* | ?
COc1cc(NC(=O)Cc2nn(C)c(=O)c3ccccc23)cc(OC)c1OC | i | -7.9% | 1.8 | -5.5 | 14.6µM* | ?
Cc1cc(Nc2cccc(C(F)(F)F)c2)nc2ccc(NC(=O)c3cccc(Cl)c3)cc12 | ? | 18.4µM* | 2.4 | / | i | 25.9µM*
Cc1nnc(N2CCC(C(=O)N3CCCCC3)CC2)c2nn(-c3ccccc3)c(C)c12 | i | 8.8% | 1.7 | / | i | 8.1%
CCn1c(=O)cc(SCC(=O)Nc2ccc3c(c2)OCO3)c2ccccc21 | i | -13.7% | -4.4 | -3.7 | 16.4µM* | /
NC(=O)C1CCN(CC(=O)Nc2ccccc2Sc2ccc(Cl)cc2)CC1 | i | 0.7% | -1.8 | 1.3 | i | -4.4%
COc1ccc(NC(=O)CCCOc2ccc(C)cc2)cc1S(=O)(=O)N1CCCCC1 | i | / | 1.8 | / | i | /
Cc1cccc2cc(CN(Cc3ccccc3)Cc3nnnn3Cc3ccccc3)c(=O)[nH]c12 | ? | -18.2% | / | -24.1 | ? | ?
